Source: PubChem BioAssay AID1347416 (National Center for Advancing Translational Sciences (NCATS), 2020)
Among all 4,100 compounds or so, about 1,600 (39%) were called active. Inconclusive results (about 25%) are left out. The call rests on the fitted dose curve; in most records, active means well fitted inhibition curve with a large enough effect; inconclusive means small, poorly fitted or top-dose-only effect; inactive means no such curve, though single readings can be large or run the other way. This is one part of the list.

Experiment: qHTS Validation assay for Inhibitors of Plasmodium falciparum Dd2 growth in vitro; further: nearly all actives have a fitted effect of over 70% in size
Details: P. falciparum Dd2 in RBCs, SYBR Green growth, 72 h; series mostly up to 28.7 µM; activity change, negative = inhibition: at the top concentration
Outline: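 P. falciparum Dd2-infected red blood cells (2.5% hematocrit, 0.3% parasitemia) grown 72 h at 37 °C under 5% O2 with compounds in a titration, 29 uM to 0.5 nM final. Growth read as SYBR Green-1 fluorescence after ~16 h lysis; artesunate 300 nM as positive control.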
On the % scale 0 is the no-effect control and ±100 the full control effect; potency means the concentration at half of the fitted maximal effect.

Compound | activity change, negative = inhibition | Potency
CC(C)c1nc2c(c(-c3ccc(O)cc3)n1)CCN(CC1CCCCC1)CC2 |  | 4.73 µM (active)
Cc1ccc2c(c1)c1c3n2CCCN(Cc2ccccc2)C3CCC1 (configuration not stated) |  | 4.22 µM (active)
Cc1ccccc1NC(=O)c1cc2c(-c3ccccc3)nn(-c3ccccc3)c2s1 |  | 11.9 µM (active)
COc1ccc(C(=O)N[C@@H]2CCC[C@@H]2C(=O)NC(C)C)cc1 | -18.7% (inactive) | 
COc1ccc(-c2nnc(C[C@@H]3C[C@@H](C(C)C)[C@H](CNCc4cccnc4)C=C3C)o2)cc1 |  | 6.68 µM (active)
Cc1ccc(Cl)cc1NC(=O)c1cc(S(=O)(=O)N2CCOCC2)cn1C | -14.4% (inactive) | 
c1csc(-c2nc3nccc(-c4cc5ccccc5o4)n3n2)c1 | 16.8% (inactive) | 
Cc1nc2c(c(N3CCCC(COc4cccc(F)c4)C3)n1)CCNCC2 (configuration not stated) |  | 8.41 µM (active)
O=C1CC2CCCC(C1)N2C(=O)c1ccc(C(F)(F)F)cc1 | 35.6% [at 43.1 µM] (inactive) | 
O=C1Nc2ccccc2CC12CCCCN2Cc1ccc(C(F)(F)F)cc1 (configuration not stated) | 10.3% (inactive) | 
COc1ccc(NC(=O)c2sc3nc4c(c(-c5ccc(OC)cc5)c3c2N)C(=O)CC(C)(C)C4)cc1 |  | 1.88 µM (active)
CC(C)c1nc2c(c(-c3ccc(O)cc3)n1)CCN(Cc1ccc(OC(F)(F)F)cc1)CC2 |  | 2.99 µM (active)
Cc1ccccc1C(=O)N1CCC(c2nc3ccccc3s2)CC1 | 1.54% (inactive) | 
COc1ccc2c(c1)c(=O)c(S(=O)(=O)c1ccc(F)cc1)cn2CC(=O)Nc1ccc(C)cc1C | 32.9% (inactive) | 
CCOc1ccc(-c2nonc2NC(=O)COc2c(C)cc(C)cc2C)cc1OCC | 3.46% (inactive) | 
Cc1ccc(S(=O)(=O)Nc2ccc(-c3cn4ccc(C)cc4n3)cc2)cc1 |  | 6.68 µM (active)
Cc1ccc(-c2c(C(=O)N/N=C/c3cccc(Cl)c3)nnn2-c2nonc2N)cc1 |  | 0.237 µM (active)
OC1CCN(c2cc(N3CCOC(c4ccc(F)cc4)C3)ncn2)CC1 (configuration not stated) | 23.8% (inactive) | 
c1ccc(-c2noc(-c3ccn4c(CN5CCSCC5)nnc4c3)n2)cc1 | 4.68% (inactive) | 
CC(O)CNCCNCc1c(OCc2ccccc2)ccc2ccccc12 (configuration not stated) |  | 8.41 µM (active)
CN(C)c1ncnc2sc3c(c12)CCN(Cc1ccc2cc[nH]c2c1)C3 | -7.09% (inactive) | 
CN1C(=O)C2(CCN(C(=O)c3ccn(C(C)(C)C)c3)CC2)c2ccccc21 | -35.1% (inactive) | 
O=C(NC1CC1)c1ccccc1OCC1CCCN(Cc2cccc3[nH]ccc23)C1 (configuration not stated) |  | 5.96 µM (active)
O=C(COc1ccccc1)N1CCCC(n2cc(-c3nc(C4CC4)no3)nn2)C1 (configuration not stated) | -15.8% (inactive) | 
CCOC(=O)c1c(C)[nH]c(C(=O)OCc2c(C)noc2C)c1C | 13.1% (inactive) | 

Compound | activity change, negative = inhibition | Potency
Nc1ccc2oc(-c3ccc4nc[nH]c4c3)nc2c1 |  | 13.3 µM (active)
COc1ccc(-c2noc(CCCC(=O)N3CCCC3c3nc(C4CCOCC4)no3)n2)cc1OC (configuration not stated) | -2.3% (inactive) | 
O=C(Nc1ccc(-c2nc3cc(NC(=O)c4ccccc4F)ccc3o2)cc1)c1ccccc1F | 54% (inactive) | 
COc1ccc(-c2[nH]nc3ncc(-c4ccc([S+](C)(=O)[O-])cc4)nc23)c(C)c1 |  | 15.3 µM (active)
CNC(=O)c1[nH]nc2c1CCc1cc(OC)ccc1-2 | -19.9% (inactive) | 
c1ccc(CNc2nc(-c3ccccn3)nc3ccccc23)cc1 |  | 5.31 µM (active)
CCNc1nc2c(c(=O)n(C)c(=O)n2C)n1Cc1ccc(F)cc1 | -8.15% (inactive) | 
CC1CCCN(Cc2c(O)ccc3c(=O)c(Oc4ccccc4Cl)c(C(F)(F)F)oc23)C1 (configuration not stated) |  | 2.11 µM (active)
COc1cccc(S(=O)(=O)N2C[C@@H](Oc3ccccc3)C[C@@H]2C(=O)N2CCOCC2)c1 | -1.89% (inactive) | 
CCCN(CCC)c1nc(-c2ccccn2)nc2ccccc12 |  | 5.31 µM (active)
CN(C)c1cc(=O)c2ccnc(N3CCN(c4ccccn4)CC3)c2o1 | 12.8% [at 43.1 µM] (inactive) | 
CC(C)(Oc1nn(CCOc2ccccc2)c2ccccc12)C(=O)NCc1cnccn1 | -20.1% [at 43.1 µM] (inactive) | 
O=C(N[C@@H]1CN(c2ncccn2)C[C@H]1CO)c1cc2ccccc2[nH]1 | 13% (inactive) | 
CNC(=O)c1cc(-c2ccncc2)cc2c1OCCN2Cc1cccnc1 | -14.5% [at 43.1 µM] (inactive) | 
Cc1cnc(CCNC(=O)Cn2c(=O)oc3ccccc32)n1C1CC1 | -13.1% (inactive) | 
O=C(NCc1ccco1)c1ccc2c(c1)N(Cc1c(F)cccc1Cl)C(=O)c1ccccc1S2 |  | 13.3 µM (active)
CN1CCC(NCCC(c2ccc(F)cc2)c2ccc(Cl)cc2)CC1 (configuration not stated) |  | 4.22 µM (active)
COC(=O)c1nn(-c2ccc3c(c2)CCN3C(C)=O)cc1O | 45.4% (inactive) | 
O=C1CCN(S(=O)(=O)c2ccccc2)CCCC(C(=O)NCCc2cccnc2)CCN1 (configuration not stated) | 5.17% (inactive) | 
O=C(Nc1ccccc1)c1cc2c(-c3ccccc3)nn(-c3ccccc3)c2s1 |  | 3.35 µM (active)
COc1cccc(/C(C#N)=C/c2c(-c3ccc(Cl)cc3)nc3c(C)cccn23)c1 |  | 5.96 µM (active)
CC(C)=NOC(=O)c1c(C)noc1-c1snnc1C |  | 6.68 µM (active)
COc1cc2nc(Nc3ccc(C)c(Cl)c3)nc(N)c2cc1OC |  | 2.11 µM (active)
COc1cccc(N2C(=O)C(CC(=O)Nc3ccccc3)N(CCc3sccc3C)C2=O)c1 (configuration not stated) | 21.4% (inactive) | 
COc1ccc(S(=O)(=O)N2CCCCCC2)cc1NC(=O)c1c2c(nc3ccccc13)CCN(Cc1ccccc1)C2 |  | 4.73 µM (active)

Compound | activity change, negative = inhibition | Potency
CCOc1ccc(CCNC(=O)c2ccc3c(c2)N(Cc2ccccc2F)C(=O)c2ccccc2S3=O)cc1OCC (configuration not stated) |  | 10.6 µM (active)
Cc1ncc(CO)c(/C=N/NC(=O)c2ccc(O)cc2)c1O | 39.7% (inactive) | 
O=C(Nc1nc(-c2ccccn2)cs1)c1cccc(S(=O)(=O)N2CCOCC2)c1 |  | 5.96 µM (active)
CN(Cc1cc(-c2cccnc2)no1)C(=O)C1COc2ccccc2C1 (configuration not stated) | 23.1% (inactive) | 
CCN(CC)CCCNC(=O)c1nn(-c2ccc(OC)c(Cl)c2)c(=O)c2c1c1ccccc1n2C |  | 10.6 µM (active)
O=C(COc1ccc(Cl)cc1)NCCc1csc(-c2cccc(F)c2)n1 | -1.83% (inactive) | 
O=C1CC2(CCN(Cc3cccs3)CC2)Oc2cc(Cl)ccc21 |  | 5.31 µM (active)
CC(=O)NC1CC(c2cc(NCCCOC3CCN(C)CC3)ncn2)C1 (configuration not stated) | 29% (inactive) | 
CC(C)c1ccc(-c2noc(SCC(=O)N3CCN(c4ccc(F)cc4)CC3)n2)cc1 |  | 0.668 µM (active)
O=c1[nH]c(N2CCOCC2)nc2c1CCN(Cc1ccccc1C(F)(F)F)CC2 |  | 4.73 µM (active)
COc1ccc(C)cc1NC(=O)N1c2ccccc2CC1c1nc(C2CC2)no1 (configuration not stated) | -12.9% (inactive) | 
COc1cccc(CN2CCc3nc(N4CCOCC4)[nH]c(=O)c3CC2)c1OC | 1.69% (inactive) | 
CCN(CC)CCN1C(=O)c2ccccc2NC1c1ccc(N(C)C)cc1 (configuration not stated) |  | 4.22 µM (active)
O=S(=O)(c1ccc(F)cc1)N1CCN(C(=S)NC2CC2)CC1 |  | 3.35 µM (active)
CN(C)c1ccc(CN2CCC3(C2)C(=NC2CCCC2)NC(=O)N3c2cccnc2)cc1 (configuration not stated) | -33.1% (inactive) | 
Cc1cn2nc(C(=O)N3CCC(NC(=O)c4ccc(F)cc4)CC3)cc2c(=O)[nH]1 | 9.32% (inactive) | 
Cc1noc(-c2cccs2)c1C(=O)NC(C)c1cccc2ccccc12 (configuration not stated) |  | 0.668 µM (active)
O=C(Cc1ccccc1)N1CCCC2(CC(c3ccccn3)=NO2)C1 (configuration not stated) | 39% (inactive) | 
CCc1noc(-c2cccn3c(CNC(=O)c4ccccc4F)nnc23)n1 | 0% (inactive) | 
COc1cccc(-c2cc(C(=O)Nc3cc(Cl)ccc3O)on2)c1 |  | 4.73 µM (active)
O=C(Nc1cccc(C(F)(F)F)c1)c1nc2c(o1)CCN(Cc1cccc(F)c1)CC2 | 13.4% [at 43.1 µM] (inactive) | 
Cc1cccc(CNC(=O)c2nnn3cc(C)[nH]c(=O)c23)c1 | 13.4% (inactive) | 
CCc1noc(-c2cccn3c(CNC(=O)COc4ccc(F)cc4)nnc23)n1 | 38.7% (inactive) | 
Cc1cc(Nc2ccc3ccccc3c2)n2ncnc2n1 |  | 0.596 µM (active)
O=c1cc(-c2ccccc2)c2ccc3c(c2o1)CN(Cc1ccccc1)CO3 |  | 2.66 µM (active)

Compound | activity change, negative = inhibition | Potency
COc1ccccc1CN1CCC(CNC(=O)c2cnn(-c3ccc(Cl)cc3)c2C2CCN(C(=O)OC(C)(C)C)CC2)CC1 |  | 2.66 µM (active)
Cc1ccc(CN2CCc3nc(C(=O)Nc4cccnc4)oc3CC2)o1 | -11.7% [at 43.1 µM] (inactive) | 
COc1ccc(-c2nc3scc(CCNC(=O)c4cccc(Br)c4)n3n2)cc1 | 24.6% (inactive) | 
COc1ccc(-c2cnc3[nH]cc(CC(=O)NCc4cccnc4)c3c2)cn1 |  | 6.85 µM (active)
O=C(NC1CCCc2c1[nH]c1ccccc21)c1ccccc1 (configuration not stated) | 6.14% (inactive) | 
Cc1nc(-c2ccccc2OC2CN(S(=O)(=O)Cc3ccccc3F)C2)no1 | -13% (inactive) | 
Cc1csc2nc(COc3ccc(NC(=O)COc4ccccc4F)cc3)cc(=O)n12 | 7.07% (inactive) | 
CCOC(=O)C1CCN(C(=O)c2cc(C(C)(C)C)nn2Cc2ccccc2)CC1 |  | 4.73 µM (active)
Cc1cc(Oc2c(C(F)(F)F)oc3c(CN4CCC(C)CC4)c(O)ccc3c2=O)cc(C)c1Cl |  | 0.75 µM (active)
Cc1noc(C)c1-c1cc2c(cc(-c3ccccc3)n2C)c(-c2ccnn2C)n1 |  | 8.63 µM (active)
CCOC(=O)c1c(C)[nH]c(C(=O)CSc2nnc(C3CC3)n2N)c1C |  | 1.5 µM (active)
Cc1c(C#N)c2ccccc2n1CCOc1ccccc1F |  | 1.68 µM (active)
NS(=O)(=O)c1ccc(CCNC(=O)c2ccc3nc(CCc4ccccc4)oc3c2)cc1 | 7.99% (inactive) | 
Cc1ccc2nc(C)cc(Nc3ccc([N+](=O)[O-])cc3)c2c1 |  | 6.68 µM (active)
Cn1c(=O)oc2cc(S(=O)(=O)CCC(=O)N3CCN(c4ccccc4F)CC3)ccc21 | 37.6% (inactive) | 
O=C1N(c2ccccc2C(F)(F)F)O[C@@]1(c1ccccc1)C1CCCCC1 |  | 5.31 µM (active)
CCc1noc(-c2nc(-c3ccc(OC)c(OC)c3)no2)n1 | 28.2% (inactive) | 
CC(C)(C)NC(=O)C1CCCN(C2CCN(C3Cc4ccccc4C3)CC2)C1 (configuration not stated) | -11.4% (inactive) | 
COc1ccc(CCNc2nc3cc(OC)c(OC)cc3c3nc(-c4ccccc4)nn23)cc1OC |  | 2.37 µM (active)
COC(=O)[C@@H]1Cc2c([nH]c3ccccc23)[C@H]2C[C@H](N3CCCCC3)C[C@@H](c3ccccc3F)N21 |  | 5.96 µM (active)
CCCN(CCC)CC(O)Cn1cc(/C=C/C(=O)c2ccc(C)cc2)c2ccccc21 (configuration not stated) |  | 4.73 µM (active)
O=C(O)c1ccc(S(=O)(=O)N(Cc2cccs2)CC2CCCO2)cc1 (configuration not stated) | 0.601% (inactive) | 
